This is a sample that favours compounds with a hit; in the whole collection about 3% have one here.
MITF TRPM1 inh = MITF TRPM1 promoter inhibition in SK-MEL-5 cells | SK-MEL-5 TRPM1 promoter luciferase, 24 h | inhibition, % at 12.5 µM | hit rate 0.83% among 330,000;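 active = mean inhibition across replicates of 60% or more, whatever share of single replicates reaches that level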
LMP1 NFkB inh = inhibitors of Epstein-Barr LMP1-induced NF-kappaB reporter; LMP1-induced NF-kappaB luciferase reporter cells, luminescence; inhibition, % at 12.5 µM; hit rate 0.69% among 350,000; in the data active = inhibition above about 41%
TWEAK Fn14 block = TWEAK-Fn14 signaling inhibition. TWEAK-stimulated Fn14 reporter cells, luciferase luminescence, 8 h. AID 1159606. hit rate 2% among 360,000. inhibition, % at 10 µM; in the data active = inhibition above about 50%
MITF act = activators of MITF-driven TRPM1 promoter activity in SK-MEL-5 cells; activation, % at 12.5 µM; SK-MEL-5 TRPM1-promoter luciferase, 24 h; % of positive control, neutral wells = 0; hit rate 0.75% among 300,000;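 active = mean activation of at least 80% with every replicate also reaching 80%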
LGR2 antag = Drosophila LGR2 receptor signaling inhibition; HEK293 LGR2, CRE-luciferase, bursicon-stimulated, 4 h; inhibition, % at 9.99 µM; hit rate 0.35% among 380,000;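 active = drop in luminescence signal, shown as inhibition above about 50% in the replicate tests, limit read from the data, passing the limit was not always enough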;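 also: agonist challenge used bursicon conditioned medium at about half maximal strength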
TROY signal inh = inhibitors of TROY-dependent NF-kB signaling | Q293 LMP1-TROYcd NF-kB luciferase reporter, 4 h | inhibition, % at 10 µM | hit rate 0.98% among 360,000;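 active = compounds whose plate-normalised and pattern-corrected inhibition of the luciferase reporter signal at the single screening dose is 50% or more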
Hits are given with their value; 0 = inactive; - = no result shown.

SMILES	MITF TRPM1 inh	LMP1 NFkB inh	TWEAK Fn14 block	MITF act	LGR2 antag	TROY signal inh
COc1cccc(CNc2ccc(F)c(Cl)c2)c1O	0	0	0	88	-	0
C[C@@H]1CN([C@H](C)CO)C(=O)c2cccc(NS(=O)(=O)c3cccs3)c2O[C@@H]1CN(C)C(=O)NC1CCCCC1	-	-	-	-	0	-
COC(=O)c1ccc(/C=C(\C#N)c2ccccn2)cc1	0	0	0	107	0	0
O=C(NCC[C@@H]1CC[C@@H](NC(=O)C2CCCCC2)[C@H](CO)O1)c1ccc(F)cc1	-	-	-	-	0	-
CC(=O)NNc1ncnc2c1cnn2-c1ccc(C)c(Cl)c1	0	0	73	0	0	61
COc1ccc(C(C(=O)NC2CCCCC2)N(C(=O)CCl)c2ccc(Cl)cc2)cc1 (stereo unspecified)	79	0	54	0	-	0
COCCNC(=O)C[C@H]1CC[C@@H]2[C@@H](COc3ccc(NC(=O)c4cnccn4)cc3C(=O)N2C)O1	-	-	-	-	0	-
COc1cccc(-c2ccc3n(c2=O)C[C@H]2[C@H](CO)[C@@H](C(=O)N(C)C)N(C(=O)C4CCCC4)[C@@H]32)c1	-	-	-	-	0	-
CCS(=O)(=O)N1CCC(NC(=O)C(Cc2cccc(OC)c2OC)NC(C)=O)CC1 (stereo unspecified)	0	0	85	-	0	0
CCC(=O)N1[C@@H]2Cn3c(ccc(C4=CCCC4)c3=O)[C@H]1[C@@H](C(=O)N[C@@H](C)c1ccccc1)[C@@H]2CO	-	-	-	-	0	-
CCCCCCCCCn1c2c(c(=N)c3c1CCC3)CCC2	78	0	0	-	-	52
CCC(=O)Nc1ccc2c(c1)OC[C@H](C)N(C(=O)COC)C[C@H](C)[C@H](OC)CN(C)C2=O	-	-	-	-	0	-
O=C(NCc1cccc(Cl)c1)c1cc(COc2ccc3ncccc3c2)on1	0	0	61	0	-	53
CC(=O)Oc1ccc(/C=C2/Oc3ccccc3C2=O)cc1	0	0	0	0	0	0
COC(=O)c1cc(=O)n(CCc2ccc(OC)c(OC)c2)c(=Nc2ccc(F)c(Cl)c2)s1	0	0	60	0	55	0
C=CCN(c1ccccc1OC)S(=O)(=O)c1cccc(C(=O)OCC(=O)c2c[nH]c3ccccc23)c1	0	0	85	0	0	0
O=C(CCn1c2c(c3ccccc31)CCCC2)NNC(=O)c1ccccc1Cl	0	0	65	0	0	0
CCC(=O)N1CC2(CCN(S(C)(=O)=O)CC2)c2c(n(C)c3cc(OC)ccc23)[C@H]1CO	-	-	-	-	0	-
CO[C@H]1CN(C)C(=O)c2cc(NS(=O)(=O)c3ccccc3)ccc2OC[C@H](C)N(Cc2nccs2)C[C@@H]1C	-	-	-	-	0	-
C[C@@H]1CCCCO[C@H](CN(C)S(=O)(=O)c2cn(C)cn2)[C@H](C)CN([C@@H](C)CO)C(=O)c2cc(NC(=O)NC3CCCCC3)ccc2O1	-	-	-	-	0	-
O=C1CC(NNc2nc3ccccc3s2)C(=O)N1c1ccccc1 (stereo unspecified)	0	0	0	0	0	61.0
O=C(c1cccc(OCc2ccccc2)c1)N1CCOCC1	0	0	0	0	0	0
O=C(CSCc1ccccc1)NNC(=S)Nc1cccc(Cl)c1Cl	0	0	64	0	-	-
CSc1ccccc1OCc1cc(C(=O)N2CCCC(C)C2)no1 (stereo unspecified)	0	0	0	159	0	0
O=C(N/N=C/c1ccco1)c1cc(-c2ccccc2)nc2ccccc12	0	0	0	0	0	0
SMILES	MITF TRPM1 inh	LMP1 NFkB inh	TWEAK Fn14 block	MITF act	LGR2 antag	TROY signal inh
CSc1nc2cc(Oc3cccc(Cl)c3Cl)c(Cl)cc2[nH]1	0	0	0	0	-	56
Cc1ccc(-c2ccc(=O)n(CCC(=O)NCCN3CCCCC3C)n2)cc1 (stereo unspecified)	0	0	87.3	0	-	-
O=S(=O)(c1ccccc1F)N1C[C@@H]2[C@H](c3ccccc31)[C@H](CO)N2Cc1ccc2c(c1)OCO2	-	-	-	-	0	-
O=C(Nc1ccccc1C(=O)N1CCCCCC1)c1cccc(S(=O)(=O)N2CCOCC2)c1	0	0	0	0	-	0
CCOC(=O)c1sc2nc(NC(=O)C3CC3)sc2c1C	-	0	0	-	0	0
O=C(Nc1cc(S(=O)(=O)Nc2ccccc2Cl)ccc1O)c1cc2c(s1)CCCC2	0	0	0	0	0	0
O=C(C[C@@H]1C=C[C@@H](NC(=O)c2ccc(F)cc2)[C@H](CO)O1)NCc1ccncn1	-	-	-	-	0	-
CC(C)(C)C1CCC(=O)N(CCSc2ccccc2)CC1 (stereo unspecified)	0	0	0	96	-	0
CC(C)(C)c1cc(/C=N/O)cc(C(C)(C)C)c1O	0	0	54	0	0	0
Cc1ccccc1-c1ccc(C2[C@@H]3CN(C(=O)Nc4cccc(F)c4)C[C@H]2N3)cc1 (stereo partly specified)	-	-	-	-	0	-
O=C(Nc1ccccc1Br)c1ccc(N2CCCC2=O)cc1	0	0	0	87.3	0	0
Cc1ccc(-c2c(C)sc(NC(=O)C3C4CCC(O4)C3C(=O)O)c2C(=O)OC(C)C)cc1 (stereo unspecified)	0	0	0	0	0	0
CCOc1ccc(N=Nc2ccc(O)c3ncccc23)cc1	70.0	0	0	0	0	0
O=C(COc1ccccc1/C=C1\SC(=O)NC1=O)Nc1ccccc1	0	0	0	0	0	0
CCc1ccccc1NC(=O)COc1ccc2c(=O)c(Oc3cc(C)ccc3C)coc2c1	0	0	0	0	0	56
O=C(CSc1ncccn1)N1CCCc2ccccc21	0	0	0	0	0	0
COC(=O)c1cc(=O)n(Cc2ccc(F)cc2)c(=Nc2ccccc2)s1	0	0	0	0	0	0
C(C#CCCCCCCCCC[n+]1ccccc1)#CCCCCCCCCC[n+]1ccccc1	101	0	90	0	-	0
Cc1ccccc1-n1c(-c2csc(C)c2C)n[nH]c1=S	0	0	0	0	0	0
COc1ccc(C2NN=C(c3c[nH]c4ccccc34)C2O)cc1 (stereo unspecified)	0	0	0	0	0	0
COc1ccc(NC(=O)CCS(=O)(=O)c2ccc3c(c2)CCN3C(C)=O)cc1	0	58.5	0	0	0	0
CCN(CC)S(=O)(=O)c1ccc(NC(=O)c2ccc(N(C)S(C)(=O)=O)cc2)cc1	0	0	50	-	-	0
Cc1ccc(S(=O)(=O)Nc2cccc3c2O[C@@H](CN(C)CC2CCCCC2)[C@H](C)CN([C@H](C)CO)C3=O)cc1	-	-	-	-	0	-
COC(=O)c1nn(-c2ccc(-c3ccccc3)cc2)cc1O	73.1	0	80.8	0	-	0
CC(C)C#Cc1cnc2c(c1)C(=O)N([C@@H](C)CO)C[C@@H](C)[C@@H](CN(C)C(=O)c1ccc3c(c1)OCO3)O2	-	-	-	-	0	-
CC(C)C(=O)Nc1cccc(COc2ccc(CN(Cc3ccccc3)C(=O)OC(C)(C)C)cc2)c1	0	0	70	0	0	0
O=C(c1cc2cc(Cl)ccc2o1)N1CCCCCC1	0	0	0	129.8	0	0
COc1ccc(C(=O)NCCN2CCOCC2)cc1[N+](=O)[O-]	0	80	0	0	0	0
COc1cccc(N2C(C(C)=O)=NN(c3ccccc3)C2c2ccc(N3CCOCC3)cc2)c1 (stereo unspecified)	0	0	55	0	0	0
